From PubChem BioAssay (NCI)
The panel holds about 79,000 compounds, 15% with a hit somewhere; the sample as a whole holds those more often. Activity calls are given as the source filed them. No stated cut-off is given here; in the data, active means growth inhibition above about 70%; inactive means the rest.

assay: NCI Yeast Anticancer Drug Screen. Data for the wt2 strain (AID 169);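 further: 0% = growth of vehicle-treated yeast cultures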; conditions: S. cerevisiae wt2 strain growth inhibition; at 11.0 µM; hits give high values
Summary of the method: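 Treated yeast vs. vehicle-treated yeast: growth inhibition determined.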

**Q.** For `O=CC=C(c1ccccc1)c1ccccc1`, which growth inhibition is on record?
**A.** 6% (inactive)

**Q.** For `FC(F)(F)c1nc2nc(Cl)c(Cl)nc2n1CCCN1CCOCC1`, which growth inhibition is on record?
**A.** 13% (inactive)

**Q.** With `BrCC[P+](c1ccccc1)(c1ccccc1)c1ccccc1` as the compound, how does the growth inhibition read?
**A.** 15% (inactive)

**Q.** With `N#CSc1ccc(S(N)(=O)=O)cc1` as the compound, how does the growth inhibition read?
**A.** -32% (inactive)

**Q.** With `O=[N+]([O-])c1ccc2nc3ccccc3cc2c1` as the compound, how does the growth inhibition read?
**A.** 3% (inactive)

**Q.** With `O=C(NC(Nc1ccc(F)c(Cl)c1)(C(F)(F)F)C(F)(F)F)C(C(F)(F)F)C(F)(F)F` as the compound, how does the growth inhibition read?
**A.** 86% (active)

**Q.** Which growth inhibition does the source give for `O=C(/C=C\c1ccc(Cl)cc1Cl)c1cccs1` here?
**A.** -3% (inactive)

**Q.** Which growth inhibition does the source give for `O=C(NCCCCNCCCNC(=O)c1cc(-c2ccccc2)nc2ccccc12)c1cc(-c2ccccc2)nc2ccccc12` here?
**A.** -2% (inactive)

**Q.** For `NC(=NCc1ccccc1)N/N=C\c1ccnc2ccccc12`, which growth inhibition is on record?
**A.** -1% (inactive)

**Q.** For `CCCCN(CCCC)CCSc1ccc(Cl)cc1`, which growth inhibition is on record?
**A.** 13% (inactive)

**Q.** For `COc1cc(C2C3=C(COC3=O)Oc3cc4c(cc32)OCO4)ccc1O` (centres undefined), which growth inhibition is on record?
**A.** -5% (inactive)

**Q.** For `C#CCCCc1ccccc1`, which growth inhibition is on record?
**A.** -54% (inactive)

**Q.** With `CCc1ccc(NS(=O)(=O)c2ccccc2)c([N+](=O)[O-])c1` as the compound, how does the growth inhibition read?
**A.** 3% (inactive)

**Q.** With `COc1ccc(C2c3cc4c(cc3OC(C)(O)C2C)OCO4)c(OC)c1` (centres undefined) as the compound, how does the growth inhibition read?
**A.** -2% (inactive)

**Q.** For `COC(=O)c1ccc(CCC2=CC(=O)C(Br)=CC2=O)cc1`, which growth inhibition is on record?
**A.** 39% (inactive)

**Q.** With `NNC(=O)CCc1ccc2ccc3ccccc3c2c1` as the compound, how does the growth inhibition read?
**A.** 2% (inactive)

**Q.** For `Cn1c2ccccc2c(=O)c2cc(NC(=O)CCCCC(=O)Nc3ccc4c(c3)c(=O)c3ccccc3n4C)ccc21`, which growth inhibition is on record?
**A.** -1% (inactive)

**Q.** With `CC(CC(C)(C)[N+](C)(C)C)[N+](C)(C)C` (centres undefined) as the compound, how does the growth inhibition read?
**A.** 0% (inactive)

**Q.** With `CC1CCN(CCC(=O)c2ccc(Cl)cc2)CC1` as the compound, how does the growth inhibition read?
**A.** 18% (inactive)

**Q.** With `CCCCCCCCCCCCCCC(C(=O)[O-])[n+]1ccccc1` (centres undefined) as the compound, how does the growth inhibition read?
**A.** -1% (inactive)

**Q.** For `CNC1C(OC2C(OC3C(O)C(O)C(N=C(N)N)C(O)C3N=C(N)N)OC(C)C2(O)CO)OC(CO)C(O)C1O` (centres undefined), which growth inhibition is on record?
**A.** -1% (inactive)

**Q.** With `O=C(O)c1ccccc1-c1ccccc1C(=O)Nc1ccc2c(c1)Cc1ccccc1-2` as the compound, how does the growth inhibition read?
**A.** 16% (inactive)

**Q.** For `O=[N+]([O-])c1cccc2nc3ccccc3c(NCCCN3CCOCC3)c12`, which growth inhibition is on record?
**A.** 76% (active)

**Q.** For `C=CC(C)(O)CCC1C(=C)C(O)CC2C(C)(C)CCCC12C` (centres undefined), which growth inhibition is on record?
**A.** -13% (inactive)

**Q.** For `CN1c2ccc(Cl)cc2C(=O)NC1c1ccc([N+](=O)[O-])s1` (centres undefined), which growth inhibition is on record?
**A.** 42% (inactive)

**Q.** For `[O-][n+]1c2ccc(O)cc2nc2ccc(Br)cc21`, which growth inhibition is on record?
**A.** 25% (inactive)

**Q.** Which growth inhibition does the source give for `O=C1c2ccccc2-c2nc3ccccc3nc21` here?
**A.** -10% (inactive)

**Q.** Which growth inhibition does the source give for `CCCCN1C(=O)N(c2ccc(OCC)cc2)C2N(CCCC)C1C(C)(C)C2(C)C` (centres undefined) here?
**A.** 12% (inactive)

**Q.** With `CO[C@H]1C[C@](C)(O)Cc2cc3c(c(O)c21)C(=O)c1c(O)cc2c(c1C3=O)O[C@@H]1O[C@@]2(C)[C@H](O)[C@@H](N(C)C)[C@@H]1O` as the compound, how does the growth inhibition read?
**A.** -26% (inactive)

**Q.** Which growth inhibition does the source give for `COc1cc2c(cc1[N+](=O)[O-])C(=O)C(Br)(Br)CCC2` here?
**A.** 90% (active)

**Q.** Which growth inhibition does the source give for `O=C1OC(CCl)CN1/N=C/c1ccc([N+](=O)[O-])o1` (centres undefined) here?
**A.** 20% (inactive)

**Q.** Which growth inhibition does the source give for `CN(C)CCOc1ccc2c(c1)C/C(=C/c1ncc([N+](=O)[O-])n1C)C2=O` here?
**A.** -30% (inactive)

**Q.** Which growth inhibition does the source give for `CCCCCCCCCCCCCCCCCCN(C)CC(COP(=O)([O-])OCC[N+](C)(C)C)OC` (centres undefined) here?
**A.** -17% (inactive)

**Q.** For `CC(C)c1ccccc1NC(=O)/C(Cl)=C(\Cl)C(=O)O`, which growth inhibition is on record?
**A.** 0% (inactive)

**Q.** For `O=[N+]([O-])C(=C(Sc1ccccc1)Sc1ccccc1)C(Cl)=C(Cl)Cl`, which growth inhibition is on record?
**A.** 39% (inactive)

**Q.** With `C(=C\c1ccccc1)/COc1ccccc1C(N1CCOCC1)n1nc2ccccc2n1` (centres undefined) as the compound, how does the growth inhibition read?
**A.** 25% (inactive)

**Q.** Which growth inhibition does the source give for `O=C1C(Nc2ccccc2)=C(Oc2ccccc2)C(=O)c2ccccc21` here?
**A.** 11% (inactive)

**Q.** For `CCN(CC)CCN1C(=O)c2cccc3cc(OC)cc(c23)C1=O`, which growth inhibition is on record?
**A.** -38% (inactive)

**Q.** With `CN(C)Cc1cc(N=Nc2ccc(Cl)cc2)cc(CN(C)C)c1O` as the compound, how does the growth inhibition read?
**A.** 8% (inactive)
